The panel holds about 79,000 compounds, 15% with a hit somewhere; the sample as a whole holds those more often. Unmarked numbers belong to inactive results. Active and inactive are the calls of the source. Cut-off read from the data, not from the text of the source: active = growth inhibition above about 70%; inactive = the rest.
Key:
[1] = NCI Yeast Anticancer Drug Screen. Data for the rad50 strain (AID 155);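 note: 0% = growth of vehicle-only cultures of the same strain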; conditions: S. cerevisiae rad50 strain growth inhibition, hits give high values
Procedure, shortened: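 Inhibition values express reduced yeast growth in compound-treated cultures relative to vehicle-treated controls.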

[2] = NCI Yeast Anticancer Drug Screen. Data for the mec2-1 strain (AID 157); conditions: S. cerevisiae mec2-1 strain, hits give high values
Procedure, shortened: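 Yeast mec2-1 mutant treated with compound. Readout: growth inhibition vs vehicle controls.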

[3] = NCI Yeast Anticancer Drug Screen. Data for the sgs1 mgt1 strain (AID 161);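 note: 0% = growth of cultures given vehicle only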; conditions: S. cerevisiae sgs1 mgt1 strain, hits give high values
Procedure, shortened: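 Read-out: growth inhibition vs vehicle controls. Cells: mutant yeast strain deficient in DNA damage repair.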

[4] = NCI Yeast Anticancer Drug Screen. Data for the cln2 rad14 strain (AID 165);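 note: 0% = growth equal to vehicle treated cultures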; conditions: S. cerevisiae cln2 rad14 strain, hits give high values
Procedure, shortened: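 cln2 rad14 yeast strain; compound exposure; growth inhibition read vs vehicle controls.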

[5] = NCI Yeast Anticancer Drug Screen. Data for the bub3 strain (AID 167); conditions: S. cerevisiae bub3 mutant strain, hits give high values
Procedure, shortened: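 Steps: expose the mutant yeast strain to compound; grow alongside vehicle-treated cultures; measure growth; express inhibition against the vehicle cultures.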

[6] = NCI Yeast Anticancer Drug Screen. Data for the mlh1 rad18 strain (AID 175); conditions: S. cerevisiae mlh1 rad18 strain growth inhibition, hits give high values
Procedure, shortened: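 Yeast w/ defined DNA-repair lesions; compound exposure; growth vs vehicle controls → % inhibition.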

[7] = at 5.0 µM (retest, dose inferred, filed as 0.5)
[8] = at 50.0 µM (retest, dose inferred, filed as 5.0)

Compound | growth inhibition [1, 7] | growth inhibition [1, 8] | growth inhibition ([1]; at 50.0 µM) | growth inhibition [2, 7] | growth inhibition [2, 8] | growth inhibition ([2]; at 50.0 µM) | growth inhibition [3, 7] | growth inhibition [3, 8] | growth inhibition ([3]; at 50.0 µM) | growth inhibition [4, 7] [%] | growth inhibition [4, 8] | growth inhibition ([4]; at 50.0 µM) | growth inhibition [5, 7] | growth inhibition [5, 8] | growth inhibition ([5]; at 50.0 µM) | growth inhibition [6, 7] | growth inhibition [6, 8] | growth inhibition ([6]; at 50.0 µM)
CCOC(=O)C(CC)(CCc1ccccc1[N+](=O)[O-])C(=O)OCC | 8% | -24% | 61.2% | -3% | -2% | -6.6% | 9% | 37% | 39.2% | 0 | -17% | -18.1% | 6% | 24% | 75.9% (active) | 17% | 13% | 60.9%
CCCCCCCCCCCCCC1=NCC(C)(C)N1 | 83% (active) | 100% (active) | 99.2% (active) | 85% (active) | 100% (active) | 97.3% (active) | 91% (active) | 100% (active) | 99.7% (active) | 66 | 99% (active) | 97.8% (active) | 89% (active) | 100% (active) | 99.7% (active) | 82% (active) | 100% (active) | 99.5% (active)
COc1cc(C(c2cc3c(cc2O)OCO3)N2CCOCC2)ccc1O (configuration not stated) | 2% | 25% | 44.8% | -4% | 46% | 57.5% | -2% | 27% | 73% (active) | 1 | 3% | 47.6% | -4% | 25% | 42.9% | -5% | 34% | 50.5%
CCn1c2ccccc2c(=O)c2c(OC)ccc(OC)c21 | 2% | 73% (active) | 77.6% (active) | 4% | 51% | -1.7% | 0% | 94% (active) | 81.5% (active) | -1 | 24% | 49.4% | 28% | 75% (active) | 52.6% | -1% | 87% (active) | 89.8% (active)
CCOC(=O)C1CCC(=O)O1 (configuration not stated) | -4% | 43% | -14% | 3% | 87% (active) | 7.85% | 4% | 78% (active) | 2.4% | -23 | 36% | 16.6% | 2% | 93% (active) | 10.8% | -1% | 95% (active) | -1.15%
OC(CCN1CCOCC1)C1c2ccccc2Cc2ccccc21 (configuration not stated) | 6% | 74% (active) | 77.2% (active) | 6% | 29% | -1% | 1% | 91% (active) | 60% | 1 | 30% | -28.3% | 0% | 76% (active) | 46.6% | 9% | 81% (active) | 23.4%
CC(=O)N1C(C(=O)NNc2ccccc2)CSC1c1ccccc1 (configuration not stated) | 71% (active) | 90% (active) | 38.1% | 40% | 84% (active) | 64.6% | 75% (active) | 89% (active) | 44.6% | 42 | 82% (active) | 65% | 57% | 93% (active) | 35.2% | 83% (active) | 96% (active) | 56.1%
O=[N+]([O-])c1cccc2c[n+](Cc3ccccc3)ccc12 | -1% | 24% | 41.7% | -1% | 19% | 1.65% | -4% | 18% | 10.1% | -13 | 15% | 38.4% | -7% | -5% | -1.05% | -7% | 12% | 12.3%
Cc1ccccc1CN(C)CCO | 0% | -8% | 65.7% | -1% | 2% | 17.3% | 2% | 13% | 14.1% | -8 | -1% | 56.8% | -5% | -5% | 13.6% | -5% | -6% | 13.8%

From PubChem BioAssay (NCI)
